# SMN2 splice up – qHTS Assay for Enhancers of SMN2 Splice Variant Expression | HEK293 SMN2-luciferase splicing reporter, luminescence, 30-36 h | Potency, µM (titrated, usually from 46.1 µM), without a hit: at the highest dose activity change, positive = activation, most hits filed as activators | 2.8% of 210,000 active | AID 1458, 2008; further: % of control where 0% means no effect; nearly all actives have a fitted effect of over 55% in size
#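 qHTS luciferase splicing reporter: luminescence rises when SMN2 exon 7 is included in transfected HEK293 cells. Compound exposure lasted 30-36 h at 37C, with 4.5 mM final sodium butyrate as control, followed by a ONE-Glo read.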
# Rab9 promoter act – qHTS Assay for Rab9 Promoter Activators | Huh7 Rab9 promoter-luciferase reporter, luminescence, 24 h | Potency, µM (top dose mostly 9.22 µM), for the others: at the top dose activation, negative = inhibition, actives largely listed as activators | 2.8% of 320,000 active | AID 485297, 2010; further: % of control where 0% means no effect; nearly all actives have a fitted effect of over 60% in size
#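 Huh7 reporter line, Rab9 promoter upstream of luciferase. Compound exposure 24 h at 37 °C in reduced-serum medium with 10% FBS. Read-out: luminescence.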
# ELG1 genotoxic – qHTS screen for small molecules that induce genotoxicity in human embryonic kidney (HEK293T) cells expressing luciferase-tagged ELG1. HEK293T ELG1-luciferase reporter, luminescence, 16 h. Potency, µM (series often up to 46 µM), inactives show at the top dose activity change, positive = activation, usual class: activators. 1.3% of 330,000 active. AID 504466, 2011; further: % of control where 0% means no effect; nearly all actives have a fitted effect of over 60% in size
#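 16 hr compound incubation (37 °C, 5% CO2) of HEK293T cells carrying luciferase-tagged ELG1; luciferase then measured by ONE-Glo luminescence after 30 min at RT.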
# NPC1 promoter act – qHTS Assay for NPC1 Promoter Activators; Huh7 NPC1 promoter luciferase reporter, 24 h; Potency, µM (top dose mostly 9.22 µM), for the others: at the highest dose activation, most hits filed as activators; 2.4% of 320,000 active; AID 485313, 2010; further: % of control where 0% means no effect; nearly all actives have a fitted effect of over 60% in size
#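 Stable NPC1-promoter luciferase Huh7 line; cpd (DMSO) 24 h, 37 °C, 5% CO2; Amplite luciferase reagent 10 min RT; luminescence readout. qHTS format.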
# FLuc modulator – qHTS profiling assay for firefly luciferase inhibitor/activator using purifed enzyme and Km concentrations of substrates (counterscreen for miR-21 project) | Luciferin 4-monooxygenase (Photinus pyralis), P08659 | 6.9% of 360,000 active | AID 588342, 2011 | Potency, µM (top dose mostly 57.5 µM), for inactives: at the top dose activity change, negative = inhibition, actives largely listed as inhibitors | purified FLuc, Km substrates, luminescence inhibition;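 further: plate controls were vehicle for no effect and reference inhibitor for full effect; nearly all actives have a fitted effect of over 55% in size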
# Target sequence (P08659 whole entry, looked up): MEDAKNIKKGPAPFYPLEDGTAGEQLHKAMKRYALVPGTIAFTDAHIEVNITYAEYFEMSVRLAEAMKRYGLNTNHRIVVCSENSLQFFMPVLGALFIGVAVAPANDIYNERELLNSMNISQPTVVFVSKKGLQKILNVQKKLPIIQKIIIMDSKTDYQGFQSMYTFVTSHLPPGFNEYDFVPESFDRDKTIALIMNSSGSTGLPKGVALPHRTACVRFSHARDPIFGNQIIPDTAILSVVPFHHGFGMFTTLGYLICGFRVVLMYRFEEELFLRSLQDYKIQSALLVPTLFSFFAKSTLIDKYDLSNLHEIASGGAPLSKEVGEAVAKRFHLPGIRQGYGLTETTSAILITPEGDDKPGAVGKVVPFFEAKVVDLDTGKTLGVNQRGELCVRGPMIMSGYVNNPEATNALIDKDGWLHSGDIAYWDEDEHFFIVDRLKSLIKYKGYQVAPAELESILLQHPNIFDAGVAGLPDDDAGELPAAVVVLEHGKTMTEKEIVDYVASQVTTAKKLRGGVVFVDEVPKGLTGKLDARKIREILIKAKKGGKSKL
#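 Purified P. pyralis luciferase, 10 nM final, with Km-level 10 uM D-luciferin and 10 uM ATP in 50 mM Tris acetate pH 7.5, 10 mM Mg acetate, 0.01% Tween-20, 0.05% BSA; 6-point qHTS titration about 60 µM downward; luminescence read.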
# KinaseGlo FLuc – Counterscreen for Luciferase (Kinase-Glo TM) Inhibition; Kinase-Glo luciferase, ATP luminescence, 8 min; Potency, µM (series often up to 38.3 µM), for inactives: at the top dose activity change, negative = inhibition, most hits filed as inhibitors; 0.28% of 200,000 active; AID 1379, 2008; further: on the % scale 0 is the no-effect control and ±100 the full control effect; nearly all actives have a fitted effect of over 60% in size
#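 Light output from Kinase-Glo luciferase with luciferin and 10 uM ATP in 50 mM imidazole pH 7.2, KCl, MgCl2, Tween 20, BSA; compound pin-delivered, 8-min ambient incubation, then luminescence read.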
# * = called active by the depositor; ? = inconclusive; . = no result given; [ ] = dose if it differs, or a comment. Shown are actives, neighbours in structure and some others; about 7.5% of the full set was active somewhere. The call rests on the fitted dose curve; in most records, active means well fitted curve in the direction sought with a large enough effect; inconclusive means small, poorly fitted or top-dose-only effect, or another doubt; inactive means no such curve, though single readings can be large; an effect the other way counts as inactive or inconclusive. Potency means the concentration at half of the fitted maximal effect.
SMILES,SMN2 splice up,Rab9 promoter act,ELG1 genotoxic,NPC1 promoter act,FLuc modulator,KinaseGlo FLuc
CCc1ccc(NC(=O)c2ccc(-c3ccccc3)s2)cc1,.,.,.,.,0%,.
Cc1ccc(NC(=O)c2ccc(CSc3nnc(C)s3)cc2)cc1,?,1.6µM*,11%,1.1µM*,1.5µM*,-5%
Cc1cccc(-c2nc(C#N)c(N3CCCCC3)o2)c1,.,?,?,?,13µM*,.
CCOC(=O)c1ccc(N/C=C/C(=O)c2ccco2)cc1,14µM*,1.3µM*,0.73µM*,1.6µM*,1.3µM*,-30%
O=C1NC(=S)S/C1=C\c1coc2ccccc2c1=O,2%,?,8%,5%,19µM*,-2%
O=C(Nc1nccs1)c1ccc2c(c1)C(=O)N(Cc1cccnc1)C2=O,.,2%,-4%,1%,24µM*,.
CCOc1ccc(C2C(C(=O)Nc3ccc(OC)cc3)=C(C)Nc3nc(SCc4ccc(Cl)cc4)nn32)cc1 (configuration not stated),.,.,.,.,1%,.
COc1ccc(C2=Nn3c(nnc3-c3ccc(OC)cc3)SC2)cc1,?,-17%,?,-30%,-9%,1%
Nc1ccc2nc(SCc3ccc([N+](=O)[O-])cc3)sc2c1,-25%,3%,0%,-7%,21µM*,-2%
CCCCn1c(SCC(=O)NCc2cccs2)nc2c1c(=O)n(C)c(=O)n2C,-5%,8%,0%,-4%,2%,-5%
N#Cc1ccc(CN2CC3(CCN(C(=O)c4ccco4)CC3)C2)cc1,-9%,.,.,.,.,2%
O=C(/C=C/c1ccc([N+](=O)[O-])cc1)NC1CC2CCC1C2 (configuration not stated),15%,13%,9%,-1%,?,-2%
CCc1ccc(C2=NN(CCC(=O)NCc3cccs3)C(=O)CC2)cc1,-31%,-1%,3%,0%,-11%,0%
CCN(CC(=O)NCc1ccc(F)cc1)C(=O)c1ccc(COc2ccccc2)cc1,.,?,-1%,?,17µM*,.
COc1ccc(S(=O)(=O)NCCc2csc(-c3cccc(F)c3)n2)cc1OC,.,.,.,.,-7%,.
O=S(=O)(NC1CCCCC1)c1ccc(N2CCOCC2)nc1,.,5%,-1%,1%,-3%,.
Cc1cc(/C=C(\C#N)C(=O)Nc2ccccc2)c(C)n1-c1cccnc1,5.6µM*,2.8µM*,13%,?,1.5µM*,0%
O=C(c1cc(COc2c(F)cccc2F)on1)N1CCCCCC1,.,2.8µM*,?,?,?,.
O=C(Nc1ccccc1C(=O)O)c1ccc2c(c1)C(=O)N(c1cccc([N+](=O)[O-])c1)C2=O,.,-7%,0%,1%,27µM*,.
CCNC(=O)NC(=O)C(C)OC(=O)CCCSc1nc2ccccc2s1 (configuration not stated),-10%,-3%,0%,1%,-15%,-1%
Cc1ccc(/C=C/C(=O)Nc2ccc(S(=O)(=O)Nc3ncccn3)cc2)cc1,-2%,0%,7%,-5%,9.5µM*,2%
CC[C@@H]1OC(=O)[C@H](C)[C@H](O[C@@H]2C[C@](C)(OC)[C@H](O)[C@H](C)O2)[C@H](C)[C@H](O[C@@H]2O[C@@H](C)C[C@@H](N(C)C)[C@@H]2O)[C@](C)(O)C[C@H](C)C(=NOCOCCOC)[C@H](C)[C@H](O)[C@]1(C)O,-21%[20.6 µM],.,.,.,.,1%[17.1 µM]
Cc1[nH]c2ccccc2c1/C=N/Nc1cccc(C(=O)O)c1,.,2µM*,?,1.6µM*,2.7µM*,.
COc1ccccc1CCC(=O)Nc1nc2ccccc2[nH]1,13µM*,?,?,?,13µM*,-3%
Cc1c(/C=N/NC(=O)c2ccccc2O)c2ccccn2c1C(=O)c1ccc(F)cc1,-103%,7%,-17%,-1%,13µM*,-4%
SMILES,SMN2 splice up,Rab9 promoter act,ELG1 genotoxic,NPC1 promoter act,FLuc modulator,KinaseGlo FLuc
O=C(Nc1ccc(OCC(F)(F)C(F)F)c(C(F)(F)F)c1)c1ccccc1O,-30%,-35%,14%,0%,21µM*,1%
NC(=O)c1c(NC(=O)c2ccc(F)cc2Cl)sc2c1CCC2,.,?,-2%,?,13µM*,.
COc1ccc(-c2nsc3c(N4CCCC4)ncnc23)cc1,?,0.11µM*,.,4µM*,0.13µM*,-5%
CCOc1ccc(N/C(C)=C/C(=O)c2ccc3c(c2)OCCO3)cc1,.,2.2µM*,?,3.2µM*,5.4µM*,.
O=C(NC(c1ccccc1)c1ccccc1)c1ccc(=O)[nH]n1,5%,7%,6%,8%,-2%,1%
CCCn1nnc(NC(=O)c2ccc3ccccc3c2)n1,.,?,3%,?,15µM*,3%
COc1ccc(C(=O)Nc2cccc(OCc3cc(=O)n4c5c(sc4n3)CCCC5)c2)cc1,0%,.,.,.,?,.
NC(=O)CN1C(=O)C2(SCC(=O)N2c2cccc(F)c2)c2ccccc21 (configuration not stated),.,.,.,.,-2%,.
Cc1ccc(CNc2nc3ccccc3n2C)cc1,.,0.5µM*,?,0.5µM*,2.4µM*,.
Cc1nnc2ccc(-c3cccc(NS(=O)(=O)c4ccccc4Cl)c3)nn12,.,1%,?,-16%,8%,.
CCN1CCN(c2cc(C)c3cc(NC(=O)CCC(=O)N4CCN(c5ccccc5)CC4)ccc3n2)CC1,.,2%,-3%,-5%,?,.
COCCN(C(=O)C1CC1)c1nnc(-c2cccc(C)c2)s1,7%,25%,?,23%,?,-1%
Cc1ccc(Nc2nnc(SCc3cc(=O)n4ccsc4n3)s2)c(C)c1,-8%,14%,0%,-2%,-2%,-6%
O=C(O)Cc1ccc2c(c1)N(S(=O)(=O)c1cccs1)CC(C(=O)O)O2 (configuration not stated),.,1%,-4%,9%,5%,.
COc1ccc(-n2nc(N)c(C(N)=O)n2)cc1,18%,23%,13%,11%,?,-13%
CN(C)c1ccc(/C=C2\C(=N)N3N=C(CC(=O)N4CCCCC4)SC3=NC2=O)cc1,.,3%,6%,3%,13µM*,.
Cc1cccc(Nc2nnc(SCC(=O)Nc3ccc(C(=O)O)cc3)s2)c1,18%,0%,-4%,21%,1.7µM*,-11%
COc1ccc(C2CC(c3ccccc3OC(C)=O)=NN2C(C)=O)cc1 (configuration not stated),.,?,6%,-27%,2%,.
